Results taken from the supplement of paper PMC8728848.
Only a selection was taken, and the strongest signals are over-represented in it overall.

Key:
Assay in all cases: glycan array binding signal (z-score within array); higher = stronger binding
Settings in all cases: glycan notation: IUPAC condensed, linker removed
[1] = biological target: Fuc(a1-3)[Gal(b1-4)]GlcNAc(b1-4)Gal(b1-4)[Fuc(a1-3)]GlcNAc
Method in brief: (§1)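 Glycan array data came from 3228 arrays in the Consortium for Functional Glycomics database, and only arrays with an available protein sequence were kept. Glycan names were put into IUPAC-condensed notation, and columns mapping to the same glycan were averaged. The binding signal is a within-array Z-score, averaged across arrays of one protein sequence run at different concentrations or buffers and across linkers. A negative Z-score can be read as non-binding.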

Gal(a1-2)Gal = biological target: Gal(a1-2)Gal
Method in brief: as §1

Gal(b1-2)Gal = biological target: Gal(b1-2)Gal
Method in brief: as §1

[2] = biological target: Gal(b1-3)[Fuc(a1-4)]GlcNAc
Method in brief: as §1

[3] = biological target: Gal(b1-4)GlcNAc(b1-3)Gal(b1-4)[Fuc(a1-3)]GlcNAc(b1-3)Gal(b1-4)[Fuc(a1-3)]GlcNAc
Method in brief: as §1

Gal3S(b1-4)Glc6S = biological target: Gal3S(b1-4)Glc6S
Method in brief: as §1

Gal6S(b1-4)Glc6S = biological target: Gal6S(b1-4)Glc6S
Method in brief: as §1

Glc(b1-6)Glc = biological target: Glc(b1-6)Glc
Method in brief: as §1

[4] = biological target: GlcNAc(b1-2)Gal(b1-3)GlcNAc
Method in brief: as §1

GlcNAc(b1-3)GalNAc = biological target: GlcNAc(b1-3)GalNAc
Method in brief: as §1

[5] = biological target: Neu5Ac(a2-3)Gal(b1-4)GlcNAc(b1-3)Gal(b1-4)[Fuc(a1-3)]GlcNAc
Method in brief: as §1

[6] = biological target: Neu5Ac(a2-6)Gal(b1-4)GlcNAc
Method in brief: as §1

[7] = biological target: Neu5Ac(a2-8)Neu5Ac(a2-8)Neu5Ac(a2-8)Neu5Ac(a2-3)[GalNAc(b1-4)]Gal(b1-4)Glc
Method in brief: as §1

[8] = biological target: Neu5Ac9Ac(a2-6)Gal(b1-4)GlcNAc
Method in brief: as §1

[9] = biological target: Neu5Gc(a2-3)Gal(b1-3)[Fuc(a1-4)]GlcNAc
Method in brief: as §1

B1: Onconase (Rana pipiens), P22069 (protein)
chain: QDWLTFQKKHITNTRDVDCDNIMSTNLFHCKDKNTFIYSRPEPVKAICKGIIASKNVLTTSEFYLSDCNVTSRPCKYKLKKSTNKFCVTCENQAPVHFVGVGSC
glycan array binding signal (z-score) [1]: 1.21 | glycan array binding signal (z-score) (Gal(a1-2)Gal): 3.22 | glycan array binding signal (z-score) (Gal(b1-2)Gal): 2.63 | glycan array binding signal (z-score) [2]: -0.553 | glycan array binding signal (z-score) [3]: 2.54 | glycan array binding signal (z-score) (Gal3S(b1-4)Glc6S): -0.281 | glycan array binding signal (z-score) (Gal6S(b1-4)Glc6S): 0.598 | glycan array binding signal (z-score) (Glc(b1-6)Glc): 0.027 | glycan array binding signal (z-score) [4]: -0.449 | glycan array binding signal (z-score) (GlcNAc(b1-3)GalNAc): -0.84 | glycan array binding signal (z-score) [5]: -0.671 | glycan array binding signal (z-score) [6]: 0.51 | glycan array binding signal (z-score) [7]: 2.71 | glycan array binding signal (z-score) [8]: -0.006 | glycan array binding signal (z-score) [9]: 1.6
